The source of these data is PubChem BioAssay.

Records with an inconclusive call do not appear. Active and inactive are the calls of the source.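 The calls were made as follows, unless noted: active = percent response above 42, roughly 3 SD of non-fluorescent test compounds; inactive = the rest.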

A short description of assay [1]: yeast TOR pathway RPL19A-GFP modulators, primary screen, cell-based, S. cerevisiae, multiplex flow cytometry (AID 1862; in the data active = percent of DMSO control GFP below about 86%;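 also: lower values mimic rapamycin by blocking the RPL19A rise seen in DMSO cells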). The following applies: S. cerevisiae RPL19A-GFP strain, flow cytometry fluorescence, 3 h; at 10 µM; stronger effect = lower value. On the technique in general: Flow cytometry measures light scatter and fluorescence of single cells or particles in a stream.

Assay [2] can be described thus: modulators of MEP2-GFP levels in yeast, primary screen, S. cerevisiae, multiplex flow cytometry (AID 1867;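 active = GFP response, as percent of the DMSO control, above the screen-wide mean plus 3 SD, about 139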;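 also: median GFP channel fluorescence of barcode-gated MEP2-GFP cells measured by flow cytometry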). The conditions noted are these: S. cerevisiae MEP2-GFP strain, 3 h, at 10 µM, stronger effect = higher value, 100% means same as DMSO wells.
Assay [3] can be described thus: modulators of CIT2-GFP expression in yeast, primary screen, S. cerevisiae, GFP fusion, multiplex flow cytometry (AID 1870;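 active = percent response above a set limit, the screen-wide mean plus 3 SD, cut at about 130% in these data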;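 also: barcoded CIT2-GFP strain pooled with four other GFP strains with rapamycin as positive control; median GFP fluorescence per well over plate mean of DMSO wells so 100% = DMSO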). The following applies: 3 h, at 10 µM, stronger effect = higher value.
Assay [4] is described as follows: modulators of LAP4-GFP expression in yeast, primary screen, S. cerevisiae, multiplex flow cytometry (AID 1873;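 active = GFP signal, as percent of the solvent control, above the screen mean plus 3 SD, about 149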). The following applies: 3 h, at 10 µM, stronger effect = higher value.
Assay [5] can be described thus: modulators of AGP1-GFP expression in yeast TOR pathway, primary screen, cell-based, multiplex flow cytometry, S. cerevisiae (AID 1887;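 active = GFP signal above the screen-wide mean plus 3 SD, that is over about 124.5% of the solvent control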;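 also: AGP1-GFP fusion strain of S. cerevisiae within a five-strain barcoded multiplex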). The conditions noted are these: 3 h, at 10 µM, stronger effect = higher value.
Assay [6] in a line: inhibitors of CD8+ T cell-vesicle binding, pilot screen, LFA-1/ICAM-1 modulator project, MLPCN validation set, flow cytometry (AID 2523;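 active = response below a set limit, under 55% cells CD8-positive and vesicle-bound, and CD8 cells' 90th-percentile brightness under 279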;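 as to vesicle binding response: mean PE anti-B7-1 fluorescence of CD8+ cells relative to row control; 100% = QL9-loaded vesicles with DMSO vehicle in the same plate row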). The following applies: 2C mouse CD8+ T cells, at 7 µM, stronger effect = lower value; double positive events: measured here: CD8+/vesicle+ event percentage.
The target in assay [7] is Integrin beta-1 (Homo sapiens) + Integrin alpha-4 (Homo sapiens) (UniProt P13612+P05556). The assay is described as follows: inhibition of HUTS-21 binding to VLA-4, pilot screen, VLA-4 allosteric modulator project, U937 cells, HUTS-21 mAb, flow cytometry, validation set (AID 2674;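 active = inhibition above 50%, about 3 SD of the validation set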;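 also: antibody binding induced by the VLA-4 ligand LDV present at three times its Kd; 0% = LDV ligand with antibody and no compound and 100% = antibody without LDV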). The conditions noted are these: HUTS-21 LIBS mAb binding, at 6.7 µM, stronger effect = higher value, binding induced by LDV ligand.
Integrin beta-1 (Homo sapiens) + Integrin alpha-4 (Homo sapiens), sequence (P05556 whole entry, looked up): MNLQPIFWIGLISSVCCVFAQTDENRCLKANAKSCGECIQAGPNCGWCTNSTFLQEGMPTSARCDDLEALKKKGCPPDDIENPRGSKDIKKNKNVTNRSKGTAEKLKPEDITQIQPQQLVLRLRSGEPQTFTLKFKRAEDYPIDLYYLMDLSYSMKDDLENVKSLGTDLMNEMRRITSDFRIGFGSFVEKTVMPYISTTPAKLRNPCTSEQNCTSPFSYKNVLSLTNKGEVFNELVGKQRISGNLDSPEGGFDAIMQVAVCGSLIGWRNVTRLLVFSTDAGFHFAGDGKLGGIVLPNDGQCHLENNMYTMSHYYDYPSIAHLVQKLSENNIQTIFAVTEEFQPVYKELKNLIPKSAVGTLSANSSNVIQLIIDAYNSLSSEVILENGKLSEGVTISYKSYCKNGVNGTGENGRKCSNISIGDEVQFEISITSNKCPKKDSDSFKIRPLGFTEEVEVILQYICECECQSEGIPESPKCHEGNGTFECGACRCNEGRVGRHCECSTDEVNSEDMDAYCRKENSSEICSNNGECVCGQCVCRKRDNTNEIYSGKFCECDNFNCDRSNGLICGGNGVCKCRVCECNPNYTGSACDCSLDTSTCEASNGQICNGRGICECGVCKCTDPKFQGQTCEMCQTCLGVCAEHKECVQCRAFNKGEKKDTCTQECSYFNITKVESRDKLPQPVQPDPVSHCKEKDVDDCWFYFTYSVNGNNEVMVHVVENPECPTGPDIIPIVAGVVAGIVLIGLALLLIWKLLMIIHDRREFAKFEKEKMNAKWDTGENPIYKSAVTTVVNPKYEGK
Integrin beta-1 (Homo sapiens) + Integrin alpha-4 (Homo sapiens), sequence (P13612 whole entry, looked up): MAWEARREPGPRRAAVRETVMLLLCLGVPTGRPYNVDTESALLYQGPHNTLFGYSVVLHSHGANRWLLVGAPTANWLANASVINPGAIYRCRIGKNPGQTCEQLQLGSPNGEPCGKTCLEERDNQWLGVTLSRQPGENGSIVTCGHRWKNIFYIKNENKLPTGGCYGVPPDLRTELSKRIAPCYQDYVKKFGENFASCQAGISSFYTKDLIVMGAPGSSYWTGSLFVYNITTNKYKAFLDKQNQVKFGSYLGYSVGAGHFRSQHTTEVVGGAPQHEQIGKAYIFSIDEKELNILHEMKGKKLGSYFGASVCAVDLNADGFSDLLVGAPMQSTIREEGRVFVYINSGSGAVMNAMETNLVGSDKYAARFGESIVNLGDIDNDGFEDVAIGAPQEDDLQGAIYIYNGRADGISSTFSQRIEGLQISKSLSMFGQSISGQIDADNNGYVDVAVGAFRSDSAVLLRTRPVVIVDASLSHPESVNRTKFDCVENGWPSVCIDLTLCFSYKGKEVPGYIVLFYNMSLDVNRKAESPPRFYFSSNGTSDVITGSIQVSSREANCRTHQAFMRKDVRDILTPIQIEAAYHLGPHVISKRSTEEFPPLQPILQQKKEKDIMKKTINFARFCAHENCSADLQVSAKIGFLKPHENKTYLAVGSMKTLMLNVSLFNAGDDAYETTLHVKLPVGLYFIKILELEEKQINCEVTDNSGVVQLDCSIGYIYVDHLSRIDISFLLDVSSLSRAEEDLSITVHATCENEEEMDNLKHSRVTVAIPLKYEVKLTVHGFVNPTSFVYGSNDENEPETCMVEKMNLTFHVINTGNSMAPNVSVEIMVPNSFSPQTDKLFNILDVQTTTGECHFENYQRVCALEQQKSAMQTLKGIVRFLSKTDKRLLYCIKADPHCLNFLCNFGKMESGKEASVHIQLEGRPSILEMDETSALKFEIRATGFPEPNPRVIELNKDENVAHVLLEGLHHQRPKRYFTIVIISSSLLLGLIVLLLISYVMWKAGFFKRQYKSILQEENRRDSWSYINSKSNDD

The nature of assay [8]: superoxide lowering in aged yeast cells, pilot screen, validation compound set (AID 2706;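 active = superoxide response below 65% of plate, a cut near 3 SD across the whole screen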;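 also: yeast exposed to compound for one week at 30 degrees C before staining; 100% = mean of all compound wells on the same plate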). The following applies: S. cerevisiae aging, superoxide DHE fluorescence; at 10 µM; stronger effect = lower value.
The target of assay [9] is Beta-adrenergic receptor kinase 1 (Homo sapiens) (UniProt P25098). Description: GRK2 binders displacing RNA aptamer, biochemical, validation, human GRK2, bead flow cytometry (AID 488806;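 active = aptamer binding inhibition above 30%, about 3 SD of noise from non-fluorescent compounds; inactive = inhibition at or below 30%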). The conditions noted are these: bead-bound GRK2, FAM-aptamer displacement, at 10 µM, stronger effect = higher value.
Beta-adrenergic receptor kinase 1 (Homo sapiens), sequence (P25098 whole entry, looked up): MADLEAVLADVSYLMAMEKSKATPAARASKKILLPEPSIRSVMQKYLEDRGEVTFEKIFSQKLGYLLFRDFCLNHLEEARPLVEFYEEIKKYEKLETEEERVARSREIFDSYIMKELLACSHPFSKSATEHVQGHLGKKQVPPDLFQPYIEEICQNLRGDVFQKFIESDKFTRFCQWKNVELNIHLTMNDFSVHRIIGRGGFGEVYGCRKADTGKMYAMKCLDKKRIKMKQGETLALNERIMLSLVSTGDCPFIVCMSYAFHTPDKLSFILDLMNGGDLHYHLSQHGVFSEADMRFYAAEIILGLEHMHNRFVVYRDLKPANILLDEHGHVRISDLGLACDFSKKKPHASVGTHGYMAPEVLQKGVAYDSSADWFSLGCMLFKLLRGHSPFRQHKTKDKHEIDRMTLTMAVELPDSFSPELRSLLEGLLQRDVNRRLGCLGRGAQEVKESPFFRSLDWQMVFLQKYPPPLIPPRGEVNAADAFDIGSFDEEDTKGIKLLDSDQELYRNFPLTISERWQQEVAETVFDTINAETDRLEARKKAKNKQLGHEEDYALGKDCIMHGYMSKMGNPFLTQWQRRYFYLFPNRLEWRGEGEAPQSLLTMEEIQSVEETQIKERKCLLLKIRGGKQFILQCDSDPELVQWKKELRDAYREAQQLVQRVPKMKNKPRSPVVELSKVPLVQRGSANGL
Assay [10] concerns the target Beta-2 adrenergic receptor (Homo sapiens) (UniProt P07550). Description: beta2AR agonists driving receptor internalization, pilot screen, cell-based, FAP fluorogen, flow cytometry, validation set (AID 504459).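 Also: agonist-driven loss of surface beta2AR via internalization measured by FAP dye flow cytometry.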 The conditions noted are these: Am2.2-beta2AR cells, FAP surface receptor flow cytometry; at 10 µM; stronger effect = higher value.
The target in assay [11] is AP-2 complex subunit beta (Homo sapiens) (UniProt P63010). The assay is described as follows: inhibitors of arrestin peptide binding to AP2, pilot screen, biochemical, validation set, GST-AP2 beads, flow cytometry (AID 504541;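 active = inhibition above 54%, about 3 SD of non-fluorescent compounds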;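 also: AP2 carries R879A mutation and is captured from E. coli lysate; bead-bound FITC arrestin peptide fluorescence measuring arrestin peptide binding to AP2; 0% = DMSO wells and 100% = excess unlabeled arrestin peptide control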). The conditions noted are these: FITC arrestin peptide, at 10 µM, stronger effect = higher value, AP2 beta2 appendage fragment, R879A mutant.
AP-2 complex subunit beta (Homo sapiens), sequence (P63010 whole entry, looked up, the tested form may be a part, one chain of several): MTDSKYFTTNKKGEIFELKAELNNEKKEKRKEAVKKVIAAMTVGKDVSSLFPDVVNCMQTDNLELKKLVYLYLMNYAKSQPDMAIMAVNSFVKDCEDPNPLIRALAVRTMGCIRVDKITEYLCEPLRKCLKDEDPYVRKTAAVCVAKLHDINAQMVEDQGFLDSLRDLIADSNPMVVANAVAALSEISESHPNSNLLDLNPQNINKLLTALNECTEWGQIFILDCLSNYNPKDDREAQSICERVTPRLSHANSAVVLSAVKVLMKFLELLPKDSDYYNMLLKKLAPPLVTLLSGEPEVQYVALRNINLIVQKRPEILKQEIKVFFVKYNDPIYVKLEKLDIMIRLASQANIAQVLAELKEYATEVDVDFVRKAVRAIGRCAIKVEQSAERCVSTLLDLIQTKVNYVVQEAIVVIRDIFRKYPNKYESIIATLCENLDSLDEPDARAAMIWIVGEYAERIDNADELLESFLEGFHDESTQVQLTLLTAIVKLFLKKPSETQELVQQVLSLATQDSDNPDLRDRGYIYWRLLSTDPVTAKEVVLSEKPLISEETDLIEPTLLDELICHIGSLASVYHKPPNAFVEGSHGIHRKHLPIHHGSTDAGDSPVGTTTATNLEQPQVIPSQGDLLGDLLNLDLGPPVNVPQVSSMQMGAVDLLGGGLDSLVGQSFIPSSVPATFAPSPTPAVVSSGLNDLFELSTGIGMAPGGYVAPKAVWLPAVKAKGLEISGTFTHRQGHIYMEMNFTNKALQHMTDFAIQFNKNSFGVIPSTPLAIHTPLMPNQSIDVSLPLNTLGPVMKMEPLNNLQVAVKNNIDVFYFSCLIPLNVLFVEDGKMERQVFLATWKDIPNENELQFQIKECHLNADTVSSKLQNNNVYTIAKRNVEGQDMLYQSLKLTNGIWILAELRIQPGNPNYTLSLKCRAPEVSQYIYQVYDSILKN
A short description of assay [12]: yeast V-ATPase proton transport modulators, S. cerevisiae, pHLuorin, HTS validation (AID 504600; in the data active = response above about 15%;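 also: plate controls were DMSO for no effect and reference compound for full effect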). The conditions noted are these: S. cerevisiae pHLuorin cytosolic pH, at 10 µM, stronger effect = higher value.
In assay [13] the test system is anti-desmoglein-3 scFv antibody binding to human DSG3. Description: inhibitors of anti-DSG3 scFv binding to DSG3, pilot screen, biochemical, validation compound set, bead-based, flow cytometry (AID 588368;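 active = binding below the plate cutoff, the plate median minus 3 SD, with a reading above zero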;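 also: signal is the median channel fluorescence of bead-bound GFP antibody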). The conditions noted are these: Protein G beads, DSG3-Fc, scFv-GFP binding, at 10 µM, stronger effect = lower value.
A short description of assay [14]: inhibitors of fungal efflux pumps CDR1, CDR2, MDR1, pilot screen, validation compound set, multiplex, phenotypic (AID 588506;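 active = efflux inhibition above 0.42, the validation set average plus 4 SD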;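 also: Nile Red retained in cells so higher fluorescence means more efflux inhibition; 0 = negative control wells and 1 = enniatin B 25 µM full block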). The conditions noted are these: S. cerevisiae pump-expressing triplex, Nile Red efflux flow cytometry; at 10 µM; stronger effect = higher value; the pumps come from Candida albicans.
In assay [15] the target is ATP-binding cassette sub-family B member 6 (Homo sapiens) (UniProt Q9NP58). The assay is described as follows: ABCB6 transporter inhibitors, pilot screen, K562-ABCB6 cells, flow cytometry, validation set (AID 588550;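 active = inhibition above the screen-wide mean plus 3 SD, about 51%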;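 also: 0% = DMSO wells and 100% = benzethonium chloride 70 µM positive control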). The conditions noted are these: K562-ABCB6 porphyrin accumulation, 1 h, at 10 µM, stronger effect = higher value.
ATP-binding cassette sub-family B member 6 (Homo sapiens), sequence (Q9NP58 whole entry, looked up): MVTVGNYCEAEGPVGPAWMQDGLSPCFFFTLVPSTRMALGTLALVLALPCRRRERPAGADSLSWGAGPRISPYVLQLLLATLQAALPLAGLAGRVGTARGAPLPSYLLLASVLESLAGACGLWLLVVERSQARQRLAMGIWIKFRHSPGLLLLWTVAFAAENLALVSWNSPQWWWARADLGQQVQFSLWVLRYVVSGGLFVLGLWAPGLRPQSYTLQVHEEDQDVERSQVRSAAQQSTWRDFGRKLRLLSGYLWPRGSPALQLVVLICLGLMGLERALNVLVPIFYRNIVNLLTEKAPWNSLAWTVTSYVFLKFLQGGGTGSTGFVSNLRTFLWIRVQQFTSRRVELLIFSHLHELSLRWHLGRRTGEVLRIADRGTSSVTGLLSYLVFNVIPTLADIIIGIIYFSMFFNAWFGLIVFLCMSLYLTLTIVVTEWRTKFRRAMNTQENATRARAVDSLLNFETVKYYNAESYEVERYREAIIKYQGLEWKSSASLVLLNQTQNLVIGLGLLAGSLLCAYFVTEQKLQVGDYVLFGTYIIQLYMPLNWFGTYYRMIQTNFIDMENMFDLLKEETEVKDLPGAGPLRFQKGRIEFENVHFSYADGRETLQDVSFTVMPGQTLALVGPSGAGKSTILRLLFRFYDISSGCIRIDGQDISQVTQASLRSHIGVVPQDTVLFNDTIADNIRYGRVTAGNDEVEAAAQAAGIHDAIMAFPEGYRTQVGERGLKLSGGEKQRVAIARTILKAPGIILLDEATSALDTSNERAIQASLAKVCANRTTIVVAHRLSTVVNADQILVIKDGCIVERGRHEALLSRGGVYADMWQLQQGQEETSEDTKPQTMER
Assay [16] is described as follows: promoters of myeloid differentiation in arrested cells, primary screen, cell-based, GFP/MAC1 double positive, flow cytometry, validation set (AID 588685;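 active = differentiation response of at least 50%, scaled between solvent and reference control, from cells with both markers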;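 also: compound exposure lasts four days before antibody staining and flow analysis; 0% = DMSO wells and 100% = 5 µM fulvestrant positive control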). The following applies: ER-HoxA9 marrow cells, stronger effect = higher value, normalized: vehicle 0, fulvestrant 100.

Beta-2 adrenergic receptor (Homo sapiens), sequence (P07550 whole entry, looked up): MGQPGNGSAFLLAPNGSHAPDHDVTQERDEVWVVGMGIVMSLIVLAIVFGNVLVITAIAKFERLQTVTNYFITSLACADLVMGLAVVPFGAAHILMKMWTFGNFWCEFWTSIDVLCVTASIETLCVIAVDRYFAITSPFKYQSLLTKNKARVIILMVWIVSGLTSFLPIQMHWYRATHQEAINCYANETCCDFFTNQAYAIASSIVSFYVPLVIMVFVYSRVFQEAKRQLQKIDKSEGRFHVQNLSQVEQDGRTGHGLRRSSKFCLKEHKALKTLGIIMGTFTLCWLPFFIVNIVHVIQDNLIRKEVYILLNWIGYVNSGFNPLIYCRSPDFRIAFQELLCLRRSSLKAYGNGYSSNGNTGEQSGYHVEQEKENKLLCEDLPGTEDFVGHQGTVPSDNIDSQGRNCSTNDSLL

On to `COc1cc(COc2ccc3c(C)c(Cc4ccccc4)c(=O)oc3c2)cc(OC)c1OC`, for which, in assay [1], the percent of DMSO control GFP is 102% (inactive). Also, the values for the GFP response vs DMSO in assay [2] and in assay [4] were 103% (inactive) and 94% (inactive), respectively. In assay [3], the percent response of DMSO control is 122% (inactive). In addition, the GFP response, % of DMSO in assay [5] is 98.9% (inactive). In addition, the double positive events in assay [6] was 55%. In assay [6], the vesicle binding response is 38.9% (inactive). In addition, the inhibition in assay [7] is 5.77% (inactive); in assay [11] it was 3.79% (inactive); in assay [15] it was -5% (inactive). In [8], the superoxide response (% of plate) is 117% (inactive). Besides, in assay [9], the aptamer binding inhibition was 3% (inactive). Also, the values for the response in assay [10] and in assay [12] were 5.22% (inactive) and -1.95% (inactive), respectively. Also, the binding (% of control) in assay [13] is 97.2% (inactive). The efflux inhibition (fraction of control) in assay [14] is 0.08 (inactive). In assay [16], the differentiation response was 3.18% (inactive).

In the case of `CCN(CC)CCOC(=O)C(c1ccccc1)c1ccccc1`, the percent of DMSO control GFP in assay [1] was 102% (inactive). The GFP response vs DMSO in assay [2] was 108% (inactive); in assay [4], 90.1% (inactive). For the same compound, the percent response of DMSO control in assay [3] is 91.9% (inactive). For the same compound, the GFP response, % of DMSO in [5] is 95.6% (inactive). Further, the double positive events in [6] amounted to 59.4%. The vesicle binding response in assay [6] was 91.8% (inactive). The inhibition in assay [7] was -4.6% (inactive); in [11], 59.1% (active); in [15], 6% (inactive). The superoxide response (% of plate) in [8] is 105% (inactive). For the same compound, the aptamer binding inhibition in assay [9] is 3% (inactive). Besides, the results for the response in assay [10] and in assay [12] were 2.02% (inactive) and -3.97% (inactive), respectively. Further, in assay [13], the binding (% of control) is 99% (inactive). Moreover, the efflux inhibition (fraction of control) in assay [14] was 0.3 (inactive). For the same compound, the differentiation response in assay [16] was 37.4% (inactive).

With `O=C(CS(=O)(=O)Cc1ccccc1)NCc1ccc2c(c1)OCO2`, the percent of DMSO control GFP in [1] is 88% (inactive). In addition, the GFP response vs DMSO is 123% (inactive) in [2] and 81.4% (inactive) in assay [4]. In [3], the percent response of DMSO control is 88.6% (inactive). The GFP response, % of DMSO in [5] was 95.2% (inactive). In assay [6], this compound displayed a double positive events of 63.3%. Also, the vesicle binding response in assay [6] is 123% (inactive). The inhibition in assay [7] was -3.24% (inactive); in assay [11], -1.72% (inactive); in [15], -87% (inactive). The superoxide response (% of plate) in [8] was 92% (inactive). Moreover, the aptamer binding inhibition in [9] was 1% (inactive). Further, the response in assay [10] is -3.4% (inactive); in [12] it was -0.1% (inactive). Further, the binding (% of control) in assay [13] was 104% (inactive). Moreover, the efflux inhibition (fraction of control) in [14] was -0.24 (inactive). Also, the differentiation response in [16] was 5.73% (inactive).

With `CC(C)c1ccc(OCc2ccc(C(=O)O)o2)cc1`, the percent of DMSO control GFP in [1] was 105% (inactive). Further, the GFP response vs DMSO in assay [2] is 102% (inactive); in [4], 91.5% (inactive). Further, in assay [3], the percent response of DMSO control was 109% (inactive). Moreover, the GFP response, % of DMSO in [5] is 93.7% (inactive). Also, the double positive events in assay [6] worked out at 87.7%. For the same compound, in [6], the vesicle binding response was 313% (inactive). The inhibition in assay [7] was 11% (inactive); in [11], 2.53% (inactive); in assay [15] it was 2% (inactive). Besides, in assay [8], the superoxide response (% of plate) is 107% (inactive). For the same compound, the aptamer binding inhibition in assay [9] was 15% (inactive). For the same compound, the results for the response in assay [10] and in assay [12] were 5.55% (inactive) and 13.4% (inactive), respectively. Further, the binding (% of control) in assay [13] is 98.3% (inactive). Further, the efflux inhibition (fraction of control) in [14] was -0.16 (inactive). Moreover, the differentiation response in [16] is -7.5% (inactive).

In general, inhibition refers to the change of the read-out against control, counted positive when it falls.
